# Bioassay records (PubChem)
# Compounds with a hit are over-represented: about 21% of the library has one in this group of screens.
# Pf growth 48h = P. falciparum growth inhibition at 48 hours (one generation) | P. falciparum luciferase growth in erythrocytes, 48 h | AID 504832 | Potency, µM (series often up to 28.7 µM), most hits filed as inhibitors | 5.9% of 310,000 active
#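 Luminescence readout; reporter = integrated firefly luciferase in P. falciparum. RBC culture at 2% hematocrit, 0.1% parasitemia final, 37 C/5% CO2; decreased signal taken as growth inhibition.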
# HCV inh = HCV inhibition; 3.4% of 340,000 active; AID 651820; Potency, µM (series often up to 41.8 µM), actives largely listed as inhibitors; Huh7.5.1 HCVcc-Cre infection, luciferase reporter, 44 h
#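 Compounds are dispensed onto cells plated 4 h earlier at 1,000 per well, with HCVcc-Cre virus (about 0.5 moi) added next. Following 44 h of culture, luminescent signal is measured for 15 sec after 15 min with substrate at room temperature.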
# AMA1-RON2 inh = AMA1-RON2 (P. falciparum) interaction inhibition; AlphaScreen AMA1-biotinylated RON2 peptide binding; Potency, µM (top dose mostly 58.2 µM), usual class: inhibitors; 0.2% of 360,000 active; AID 720542; note: nearly all actives have a fitted effect of over 45% in size
#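 AMA1 (3D7) with his tag at 25 nM final met compounds first, then biotinylated RON2 peptide at 25 nM; detection used donor plus acceptor beads, 10 µg/mL apiece, read by AlphaScreen after 30 min at room temperature.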
# Pf growth 96h = P. falciparum growth inhibition at 96 hour, primary screen for plastid delayed-death inhibitors. 6.9% of 320,000 active. AID 504834. P. falciparum luciferase reporter growth, 96 h. Potency, µM (series often up to 28.7 µM), most hits filed as inhibitors
#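 Parasite growth measured via integrated firefly luciferase reporter in P. falciparum. Infected erythrocytes at 2% hematocrit, 0.05% parasitemia final were treated 96 hours at 37 C under 5% CO2, and luminescence was read.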
# Shiga toxin inh = inhibitors of Shiga toxin in Vero cells | inhibition, % at 38.7 µM | 9.2% of 290,000 active | Vero cells, Shiga toxin protein synthesis inhibition reporter; in the data active = inhibition mostly above about 28%, no sharp cut-off; inactive = mostly below about 43%
# Cycloheximide cs = counter-screen for Shiga toxin inhibitors: cycloheximide protein synthesis inhibition; 12% of 300,000 active; cell reporter, cycloheximide protein synthesis inhibition counterscreen; max response, %; AID 2314; in the data active = max response mostly above about 13%, no sharp cut-off; inactive = mostly below about 14%; note: read at 38.3 µM for the half of the compounds with a filed dose
# Numbers stand for hits; – = inactive; ? = inconclusive; · = no result shown; [ ] = dose if it differs, or a comment. Unless noted, calls come from the whole dose curve; as a rule, active = well fitted curve in the direction sought with a large enough effect; inconclusive = small, poorly fitted or top-dose-only effect, or another doubt; inactive = no such curve, though single readings can be large; an effect the other way counts as inactive or inconclusive.
SMILES,Pf growth 48h,HCV inh,AMA1-RON2 inh,Pf growth 96h,Shiga toxin inh,Cycloheximide cs
COc1ccc(CNc2ccc(-c3ccc(OC)cc3)nn2)cc1,–,?,–,?,40,19
COc1ccc2ncc(S(=O)(=O)c3ccccc3)c(N3CCC4(CC3)OCCO4)c2c1,8.28µM,–,–[11.6 µM],?,–,–
COc1ccc2cc([C@@H](C)C(=O)O)ccc2c1,–,–,–,–,·,·
Cc1c(C)n(Cc2ccccc2)c2ncnc(NCCCN(C)C)c12,–,?,–,–,–,–
Cc1nn(-c2cccc(Cl)c2)nc1C(=O)O,–,–,–,–,–,–
CC1CCCCN1C(=O)Cn1cc(C#N)c2ccccc21 (configuration not stated),–,–,–,–,–,–
O=C(c1ccc(-c2ccccc2)cc1)C1CCCN(Cc2ccn[nH]2)C1 (configuration not stated),–,–,–,?,–,–
O=C(NCCOc1ccccc1)c1cc(C(=O)NCCOc2ccccc2)cc([N+](=O)[O-])c1,12µM,?,–,?,–,–
CCOc1ccc(Cl)cc1-c1cc(C(=O)Nc2ccc(F)cc2)[nH]n1,·,·,–,·,·,·
CC(C)Sc1ncnc2c1oc1ccccc12,–,–,–,–,85.3,31.8
CCOC(=O)C1=CN(C)C=C(C(=O)OCC)C1c1ccsc1,?,–,–,–,–,16.9
c1ccc2c(c1)[nH]c1c3ccccc3sc21,–,11.2µM,–,–,72.2,40.6
O=C(CSc1nc2ccccc2c(=O)n1CC1CCCO1)Nc1ccccc1 (configuration not stated),–,–,–,?,–,–
O=C(CC1C(=O)NCCN1Cc1cccc(Oc2ccccc2)c1)NCc1cccnc1 (configuration not stated),–,–,–,?,–,–
c1ccc(Cn2c(CSc3nnnn3-c3ccccc3)nc3ccccc32)cc1,?,–,–,14.7µM,–,–
CCc1sc(C(=O)Nc2nc(-c3ccccn3)cs2)cc1C,·,17.8µM,–,·,·,·
O=S(=O)(c1cccc(-c2nc3ccccc3s2)c1)N1CCCC1,–,?,–,–,–,35.6
CC1CC(CCC(=O)NC(=S)Nc2ccc(S(N)(=O)=O)cc2)C(=O)O1 (configuration not stated),–,–,–,?,–,–
O=C(c1ccc(-c2ccccc2)cc1)C1CCCN(Cc2ccncc2)C1 (configuration not stated),–,?,–,–,–,48.4
N=C(N)SCc1nc2ccccc2c(=O)n1-c1ccccc1Cl,–,–,–,?,81.2,50.2
Cc1ccccc1NC(=O)CSc1nnc(C2CC2)n1CC1CCCO1 (configuration not stated),–,–,–,–,–,–
COc1ccc(O)c(CN2CCCC(C(=O)c3ccccc3SC)C2)c1 (configuration not stated),5.22µM,11.2µM,?,–,–,–
COc1cc2c(cc1OC)CN(C(=O)c1nn(Cc3ccccc3)c(=O)c3ccccc13)CC2,10.4µM,10µM,–,?,·,·
O=C(O)C1CCCCN1c1ccccc1[N+](=O)[O-] (configuration not stated),·,·,–,·,·,·
CCOC(=O)N1CCC(N2CCCC(C(=O)c3ccc4cc(OC)ccc4c3)C2)CC1 (configuration not stated),8.3µM,?,–,?,–,–
SMILES,Pf growth 48h,HCV inh,AMA1-RON2 inh,Pf growth 96h,Shiga toxin inh,Cycloheximide cs
CCOn1c(=O)c(-c2cc3ccccc3o2)[n+]([O-])c2ccccc21,–,–,–,–,163,47
Cc1cccnc1NC(=O)CN1C(=O)c2ccccc2S1(=O)=O,–,–,–,–,·,·
CC1CN(CC(O)COc2ccc(C#N)cc2)CCN1CC(O)COc1ccc(C#N)cc1 (configuration not stated),–,?,–,–,–,–
FC(F)(F)c1cc(-c2ccccc2)nc(NC2CCCC2)n1,·,?,–,–,–,–
CCOc1ccc(NC(=O)CN2C(=O)NC3(CCCCCC3)C2=O)cc1,·,–,–,·,·,·
CCCC12CN3CC(C)(CN(C1)C3c1cccs1)C2=O (configuration not stated),–,?,–,–,–,–
Cc1nc(C(C)N(C)Cc2c(C(=O)N3CCCCC3)nc3c(C)cccn23)c(C)s1 (configuration not stated),?,–,–,10.4µM,–,–
CC1(C(=O)Nc2ccc3c(c2)OCCO3)CSCC(=O)N1Cc1ccco1 (configuration not stated),·,·,–,·,·,·
CN(C(=O)Nc1ccccc1)C1CCCCC1,–,–,–,–,–,–
Oc1cccc(-c2nc3ccccc3s2)c1,–,?,–,–,43,24
CCc1nc(SCC(=O)c2cccs2)c2oc3ccccc3c2n1,–,?,–,–,–,27.2
O=C(c1ccc(Cl)cc1)C1CCCN(Cc2cnn(-c3ccccc3)c2)C1 (configuration not stated),–,22.4µM,?,–,–,–
Cc1nc2cc(F)ccc2n1C1CCN(C(=O)c2c(F)cccc2F)CC1,1.47µM,?,–,–,–,–
Nc1nc(SCCO)[nH]c(=O)c1NC(=O)c1ccccc1F,–,–,–,–,–,–
O=C(Nc1ccccc1)NC1CCCc2ccccc21 (configuration not stated),?,–,–,–,–,–
CC1(C)C(=O)OC(c2cccs2)C(C)(C)C1=O (configuration not stated),–,–,–,1.9µM,–,–
CCc1ccc(OCCOC(=O)Nc2ccccc2)cc1,–,?,–,?,–,–
Cn1c(Cl)nc2c1c(=O)n(Cc1cccc(Br)c1)c(=O)n2C,–,12.6µM,–,–,–,–
COCCn1c(C)c(C)c2c(NCCc3ccccc3)ncnc21,–,?,?,–,67.4,25.0
CC(C)(C)c1ccc(CC(=O)N2CCC2(C)C(=O)NS(=O)(=O)c2ccccc2Cl)cc1 (configuration not stated),·,·,–,·,·,·
O=S(=O)(c1cccc(-c2csc(-c3cccnc3)n2)c1)N1CCCCC1,9.28µM,?,–,–,–,–
Cc1nn(C)cc1CN1CCCC(C(=O)c2ccc(-c3ccccc3)cc2)C1 (configuration not stated),–,4.47µM,–,–[1.15 µM],–,–
